# Among all 69,000 compounds or so, about 8,600 (12%) showed an effect of 50% or more. Only a selection was taken, and strong results are over-represented in it overall.
# System: Plasmodium berghei
# Experiment: Screen against P. berghei liver stage (PbLuc), transformed with Luciferase, at 10uM
# Assay type: functional, HepG2
# Details: tested at 10 uM
row,SMILES,INHIBITION [%]
1,O=C(Cc1ccc2c(c1)CCCC2)NCCNc1cnccn1,31.9
2,Fc1cnccc1CN1CCCC2(CCN(c3ncccn3)CC2)C1,30.3
3,CN(C)CCNC(=O)C1Cc2nc(-c3ccccc3)sc2N1CC1CC1 (stereo not given),24.3
4,CC(C)c1cc(C(=O)N2CCN(c3ccncc3)CC2)n(C)n1,-106
5,Cc1cc(CN(C)Cc2csc(-c3cccs3)n2)n[nH]1,57
6,Cn1cc(C(=O)CC2CCCN2C(=O)c2coc3ccccc23)cn1 (stereo not given),3.15
7,CN1CC2(CCC(C(=O)N3CCOCC3)CC2)Oc2ccccc2C1=O (stereo not given),-3.58
8,Cc1cc(CC(C)NC2CCSCC2)[nH]n1 (stereo not given),22.7
9,CCC(NC(=O)NCC(=O)Nc1ccc(F)cc1)c1ccncc1 (stereo not given),58.3
10,O=C(NCC1CC2(CO1)CN(c1ncccn1)C2)C1CCC1 (stereo not given),27.6
11,COc1ccc(OC)c(CNC2CCCN(c3cccnn3)C2)c1 (stereo not given),30.5
12,O=C(NCCCn1cccn1)N1CCCC1c1ccncc1 (stereo not given),9.3
13,Cc1cc(C)n(CC2CCCN2CCc2ccccn2)n1 (stereo not given),44.4
14,CN(C)CCCNC(=O)c1cc(Cl)ccc1Cl,4.93
15,CCn1cnnc1C1CCN(C(=O)c2c(C)oc(C)c2C)CC1,46.7
16,CCOC(=O)C1(O)CCN(C(=O)Nc2cccc(CC)c2)CC1,-41.8
17,CC1=N[C@@]2(CC[C@@H]3CN(Cc4ccccc4F)C[C@@H]32)C(=O)N1C,19.8
18,CCn1cnnc1C1CCN(C(=O)c2cccc(-n3cccc3)c2)CC1,20
19,CC(NC(=O)N1CCCN(Cc2cccs2)CC1)c1cccnc1 (stereo not given),6.92
20,O=C(NCC(F)(F)F)c1ccc(-n2cncn2)nn1,-17.8
21,CCNC(=O)COc1cc(CC)c2c(C)nn(-c3ccc(C)cc3)c2n1,66.1
22,Cc1ccc2c(cnn2CCC(=O)NCc2csc(C)n2)c1,23.6

row,SMILES,INHIBITION [%]
1,CCOc1ncccc1NC(=O)N1CCC(CN2CCOCC2)CC1,31.65
2,COc1ccc(C(=O)NCC(c2cccn2C)N2CCCC2)cc1OC (stereo not given),52.4
3,O=C(COC[C@@H]1CC[C@H]2[C@H](CCN2Cc2ccco2)O1)N1CCCC1,-54.9
4,CSCCCN1C[C@@H]2CC[C@H]1CN(Cc1[nH]cnc1C)C2,45.8
5,O=C(NCc1nc(C2CC2)no1)N1CCOC(c2ccccc2)C1 (stereo not given),33.2
6,CC(C)CS(=O)(=O)N1C[C@@H]2C[C@H](C(=O)N3CCCC3)[C@H](C1)O2,32.5
7,Cc1ccc2c(c1)C(N1CCOCC1)CC21CCNCC1 (stereo not given),38.5
8,O=C1[C@@H]2CC[C@@H](CN(C3CSCCSC3)C2)N1Cc1cscn1,-14.9
9,O=C1CC(c2ccc(F)cc2)c2snc(C(=O)O)c2N1 (stereo not given),15.9
10,CC(C)CN1CCc2c(CN(C)Cc3ccco3)cncc2C1,-15.2
11,Cc1n[nH]c(C)c1CC(=O)NCCc1ccccc1,52.5
12,Cc1cnc(CN2CCOC(CNc3cccnn3)C2)cn1 (stereo not given),2.26
13,Cc1cnc(NC(=O)c2ccc(C3CCCN3CC(C)C)s2)s1 (stereo not given),64
14,CN1CCC(Cc2cc(Nc3ccccn3)ncn2)CC1,-14.1
15,Cc1ccnc(CC(C)N(C)c2cc(CN)nc(C)n2)c1 (stereo not given),66.5
16,COc1cccc(-c2ccnc3nc(N4CCCCC4)[nH]c(=O)c23)c1,14.3
17,c1cnc(N2CCC3(CC2)CC(NCC2CC2)c2ccccc23)nc1 (stereo not given),88.1
18,Cc1cccc(C(=O)NCc2ccc(CS(N)(=O)=O)cc2)n1,-33.9
19,Cc1nc(C)n(CC2CCCN2Cc2nc(N)c3ccccc3n2)n1 (stereo not given),59.7
20,Cc1nc(C)n(C2CCCN(C(=O)COc3cccc(C#N)c3)C2)n1 (stereo not given),22.3
21,Cc1ccn(-c2ccccc2NCc2cccnc2C)n1,-11.8
22,CCCN1C[C@@H]2CC[C@H]1CN(C(=O)c1ccc(N(C)CCO)cc1)C2,43.9

row,SMILES,INHIBITION [%]
1,CC(C)c1nnc2n1CC(CNCc1nnc(C(C)(C)C)o1)CC2 (stereo not given),3.77
2,CNc1nc(N2CCN(C)C(CCO)C2)nc2c1CCC2 (stereo not given),23.5
3,Cn1cccc1C(=O)N1CCC2(CC1)CN(c1cncnc1)C(=O)CO2,11.4
4,Cc1cc2nc(SCC(=O)N3CCCC3)n(C(C)C)c(=O)c2[nH]1,-19.7
5,CN(C)C(=O)CN1CCC2(CCN(S(C)(=O)=O)CC2)C1=O,18.6
6,Cc1cc(NC(=O)NCC(O)c2ccc(F)c(F)c2)n(C)n1 (stereo not given),21.8
7,Cc1cnc(-c2nc(C3CCN(Cc4ccccc4O)CC3)no2)cn1,23.7
8,CC(NCc1cnc(N2CCOCC2)nc1)c1ccc(Cl)s1 (stereo not given),51.8
9,O=C(NCCc1cccnc1)c1nc2c(s1)CCCN2C(=O)C1CC1,35.8
10,CCOCC1CN(Cc2ccc(OC)cc2)Cc2nn(CC3CC3)cc21 (stereo not given),33
11,Cc1cc(O)c(OCC(=O)/N=c2\[nH]cc(C)s2)cn1,-48.2
12,Cc1cccn2c(CNC(C)CCc3ccc(O)cc3)cnc12 (stereo not given),65.8
13,CC(C)N(CC1CCCN(Cc2ccon2)C1)C(=O)OC(C)(C)C (stereo not given),39.9
14,CN(C)c1ncccc1C(=O)N1CCc2c(ncn2C2CC2)C1,-10.785
15,O=c1oc(-c2cccs2)nn1CC(O)c1ccccc1 (stereo not given),0.547
16,c1cnc(N2CCCC3(CCN(CC4CC4)C3)C2)nc1 (stereo not given),43.9
17,CS(=O)(=O)NCCCNC(=O)NCc1ccccc1,-40.2
18,COc1cccc(-c2cccc(CN3C[C@H]4CC[C@@H](C3)N(C)C4=O)c2)c1,61
19,CC(C)(C)c1cn(C2CCN(C(=O)c3cncnc3)CC2)nn1,54.4
20,CN(Cc1ccc(-n2cccn2)cc1)C(=O)CCC(F)(F)F,35.1
21,Cc1ccc(-c2cc(N)c(=O)n(CC(=O)NC3CCCCC3)n2)s1,55.2
22,O=C(NCCNc1cccnc1)C(c1cccnc1)N1CCCC1 (stereo not given),-0.55

row,SMILES,INHIBITION [%]
1,CCOCCN1C[C@@H]2CCCO[C@@H]2[C@H](NC(=O)c2cnoc2C)C1,32.1
2,Cc1cnc(C)c(-c2cc(O)c3c(c2)CN(c2ncccn2)CCO3)n1,53
3,Cc1ccnc(C(=O)N2C[C@@H]3CN(S(C)(=O)=O)CCO[C@@H]3C2)c1,48.2
4,COc1ccccc1CC(=O)N1CCCC(c2cc(C)[nH]n2)C1 (stereo not given),-24.2
5,Cc1nc(C2CCCN2CC(=O)Nc2c(C)n[nH]c2C)no1 (stereo not given),27.8
6,Cn1cc(NS(=O)(=O)c2ccc(OC(F)(F)F)cc2)ccc1=O,84.6
7,O=C(CCc1nc2cc(Br)cnc2[nH]1)NCCCn1ccnc1,-7.28
8,O=C(Cc1ccc2c(c1)CCC2)N1CCCC1Cn1cccn1 (stereo not given),2.79
9,O=C(NCc1cc(N2CCOCC2)ncn1)c1cccc(CO)n1,71.1
10,COc1c(C)cnc(CN2CCCC2c2noc(C3CC3)n2)c1C (stereo not given),21.3
11,Cc1nc(Nc2nccs2)cc(C2CCCN2)n1 (stereo not given),5.05
12,Cc1cc(CNc2cccc(Cl)c2C)no1,16.165
13,COc1cc(CN2CCn3c(CO)nnc3C2)ccc1OC(C)C,35.2
14,Cc1nc2c(c(NCc3ccc(-c4ccccn4)s3)n1)CCNCC2,32.2
15,CCOc1ccnc(NCCc2nc(C)cc(=O)[nH]2)n1,23.3
16,CN(C)C(=O)CO[C@@H]1CN(Cc2ccccc2F)[C@@H]2CCCO[C@@H]21,-1.83
17,CCCn1nc2c(cc1=O)CN(CC(=O)Nc1ccncc1)CC2,40.3
18,O=C(CNC(=O)N1CCc2c([nH]c3ccc(Cl)cc23)C1)NC1CCCC1,-6.91
19,COc1c(C2CCCN2C(=O)c2cccc(C)n2)c(C)nn1C (stereo not given),1.78
20,Cn1ccnc1SCC(=O)NCc1ccc2c(c1)CCC(=O)N2,34.2
21,O=C(O)c1ccccc1-c1ccc(CN2CCC(CO)CC2)cn1,9.98
22,CS(=O)(=O)NCC1(O)CCCN(C(=O)CCn2cc(Cl)cn2)CC1 (stereo not given),-28.7

row,SMILES,INHIBITION [%]
1,Fc1cccc(-n2ccc(CN3CCCC3Cn3cncn3)n2)c1 (stereo not given),-19.4
2,COc1ccc(-c2c(C)nn3c(=N)c(C#N)n[nH]c23)cc1,3.19
3,Cn1cc(CN2CCCC3(CCN3S(C)(=O)=O)C2)cn1 (stereo not given),28.7
4,O=C(c1ccncn1)N1C[C@H]2CCC[C@@]2(COCC2CCOCC2)C1,64.9
5,CCCc1nc(N(C)CCc2noc(C(C)C)n2)c2cnn(C)c2n1,42.3
6,Cc1cc(CCC(N)=O)cc(C2CCCN2Cc2cnc(C)nc2)n1 (stereo not given),52
7,CCOC(=O)N[C@H]1C[C@@H](C(=O)NCCc2cccc(Cl)c2)N(C)C1,55
8,Cc1cc(C(F)(F)F)c2c(C3CCN(S(=O)(=O)N(C)C)CC3)noc2n1,60.8
9,C/C(Cl)=C/CNC(=O)C1CCC2(CC1)CN(C)C(=O)c1ccccc1O2 (stereo not given),7.96
10,NC(=O)N1CC[C@H](O)[C@@H]1Cc1ccccc1,46.9
11,O=C1CN([C@@H]2CC[C@@H](NS(=O)(=O)c3ccccc3)[C@H]2O)CCN1,4.5
12,CC(C)[C@H]1CN(CCCO)C[C@@H]1NC(=O)CCC(F)(F)F,20.2
13,C=C(C)COc1ccc(C(=O)N(C)C(C)c2ccon2)cc1 (stereo not given),-1.38
14,Cc1cnn(CC(C)NCc2ccc(S(C)(=O)=O)cc2)c1 (stereo not given),56.3
15,CCN(C)CC1CCN(c2ncc(Br)cn2)C1 (stereo not given),26
16,CNC(=O)C1CN(c2cc(C)ncn2)CCN1Cc1ccccc1 (stereo not given),-42
17,CC(C)NC(=O)Nc1ccc(CNCc2cccc(C#N)c2)cc1,43.7
18,CN(C(=O)CC1=CCCCC1)C1CCCN(CCc2ccccc2)C1 (stereo not given),59.2
19,Cc1cc(CN(C)Cc2csc(-c3ccc(C(C)C)cc3)n2)no1,83.4
20,CS(=O)(=O)N1CC[C@H]2OCC[C@@]2(C(=O)NCc2ccccn2)C1,39.4
21,Cc1noc(C)c1CCC(=O)N1CCCC(n2cccn2)C1 (stereo not given),37.4
22,Cc1cnc(C(=O)N2CCC3(CC2)C(=O)NCCN3CC(C)C)cn1,26.5

# Reference: ChEMBL document CHEMBL4513216, “Probing the Open Global Health Chemical Diversity Library for Multistage-Active Starting Points for Next-Generation Antimalarials” (ACS Infect Dis, 2020)
